Laboratory results reported in the antibiotic and cytotoxicity screens of Wong et al. (2023).
The campaign covered roughly 39,000 compounds. About 3,300 (8.5%) were called active. This is one part of a sample in which actives are shown more often than they occur.

Tested on: HepG2
Experiment: cytotoxicity call (relative viability < 0.9)
Conditions: 10 µM

| Structure (SMILES) | cytotoxicity call |
| --- | --- |
| CC(C)NC(=O)Nc1ccc2c(c1)C(=O)N([C@@H](C)CO)C[C@@H](C)[C@H](CN(C)Cc1ccc(C(F)(F)F)cc1)OCCCC[C@@H](C)O2 | inactive |
| C[C@@H]1CN([C@H](C)CO)C(=O)c2cc(NC(=O)C3CCCCC3)ccc2O[C@H]1CN(C)Cc1ccc(Oc2ccccc2)cc1 | inactive |
| COc1ccc(S(=O)(=O)N(C)C[C@H]2Oc3ccc(NC(=O)CCC(F)(F)F)cc3CC(=O)N([C@H](C)CO)C[C@H]2C)cc1 | inactive |
| COc1ccc(S(=O)(=O)Nc2ccc3c(c2)C(=O)N([C@H](C)CO)C[C@@H](C)[C@H](CN(C)Cc2ccc(C(F)(F)F)cc2)OCCCC[C@@H](C)O3)cc1 | active |
| Cc1ccc(S(=O)(=O)N(C)C[C@H]2OCCCC[C@H](C)Oc3ccc(NC(=O)NC4CCCCC4)cc3C(=O)N([C@@H](C)CO)C[C@H]2C)cc1 | inactive |
| C[C@@H]1CN([C@H](C)CO)C(=O)Cc2cc(NC(=O)Cc3ccccc3)ccc2O[C@@H]1CN(C)Cc1ccc(-c2ccccc2)cc1 | active |
| C[C@H]1CCCCO[C@@H](CN(C)Cc2ccc(C(F)(F)F)cc2)[C@@H](C)CN([C@@H](C)CO)C(=O)c2cc(NS(=O)(=O)c3ccccc3)ccc2O1 | inactive |
| C[C@@H]1CN([C@H](C)CO)C(=O)c2cccc(NS(=O)(=O)c3cn(C)cn3)c2O[C@@H]1CN(C)S(C)(=O)=O | inactive |
| Cc1ccc(S(=O)(=O)Nc2ccc3c(c2)C(=O)N([C@@H](C)CO)C[C@H](C)[C@@H](CN(C)S(=O)(=O)c2ccc(F)cc2)OCCCC[C@@H](C)O3)cc1 | inactive |
| COc1ccc(S(=O)(=O)N[C@@H]2C=C[C@@H](CC(=O)N3CCC(Cc4ccccc4)CC3)O[C@H]2CO)cc1 | inactive |
| OCCN1CNC(=S)NC1 | inactive |
| CO[C@@H]1CN(C)C(=O)c2cc(NC(=O)NC(C)C)ccc2OC[C@@H](C)N(Cc2ccc(-c3ccccn3)cc2)C[C@@H]1C | inactive |
| CN1CCN(C(=O)C[C@@H]2CC[C@H]3[C@@H](COC[C@@H](O)CN3C(=O)C3CCOCC3)O2)CC1 | inactive |
| C[C@H]1CN([C@@H](C)CO)C(=O)c2cccc(NS(=O)(=O)c3ccccc3)c2O[C@H]1CN(C)S(=O)(=O)c1ccc(F)cc1 | inactive |
| C[C@@H]1CN([C@H](C)CO)C(=O)Cc2cc(NS(=O)(=O)c3ccc(F)cc3)ccc2O[C@H]1CN(C)Cc1ccc(-c2ccccc2)cc1 | active |
| COc1ccc(S(=O)(=O)N(C)C[C@H]2OCCCC[C@@H](C)Oc3ccc(NC(=O)NC4CCCCC4)cc3C(=O)N([C@@H](C)CO)C[C@@H]2C)cc1 | active |
| O=C(C[C@H]1C[C@H]2c3cc(NC(=O)NC4CCCC4)ccc3O[C@H]2[C@H](CO)O1)NCc1ccc(-c2ccccc2)cc1 | inactive |
| Cc1noc(C)c1NC(=O)N(C)C[C@H]1Oc2ccc(NC(=O)Nc3ccc(C(F)(F)F)cc3)cc2CC(=O)N([C@H](C)CO)C[C@@H]1C | inactive |
| C[C@@H]1CCCCO[C@@H](CN(C)C(=O)Nc2ccccc2)[C@H](C)CN([C@H](C)CO)C(=O)c2cc(NC(=O)C3CCCCC3)ccc2O1 | inactive |
| C[C@H]1CCCCO[C@H](CN(C)C(=O)CCC(F)(F)F)[C@@H](C)CN([C@@H](C)CO)C(=O)c2cc(NS(=O)(=O)c3ccc(F)cc3)ccc2O1 | inactive |
| C[C@H]1CN([C@@H](C)CO)C(=O)Cc2cc(NC(=O)Nc3ccccc3)ccc2O[C@@H]1CN(C)Cc1ccc(C(F)(F)F)cc1 | active |
| Cc1noc(C)c1S(=O)(=O)Nc1ccc2c(c1)C(=O)N([C@H](C)CO)C[C@H](C)[C@H](CN(C)C(=O)Nc1ccc(C(F)(F)F)cc1)OCCCC[C@@H](C)O2 | inactive |
| C[C@@H]1CCCCO[C@@H](CN(C)C(=O)Nc2ccc(F)cc2)[C@H](C)CN([C@H](C)CO)C(=O)c2cc(NC(=O)Nc3ccccc3)ccc2O1 | inactive |
| Cc1ccc(S(=O)(=O)Nc2ccc3c(c2)CC(=O)N([C@@H](C)CO)C[C@H](C)[C@H](CN(C)Cc2ccc(Oc4ccccc4)cc2)O3)cc1 | inactive |

| Structure (SMILES) | cytotoxicity call |
| --- | --- |
| O=C(Nc1ccn([C@H]2O[C@H](CO)[C@@H](O)[C@@H]2O)c(=O)n1)c1ccccc1 | inactive |
| C[C@@H]1CCCCO[C@H](CN(C)C(=O)Nc2cccc3ccccc23)[C@@H](C)CN([C@H](C)CO)C(=O)c2cc(NC(=O)c3ccccc3)ccc2O1 | inactive |
| CCS(=O)(=O)N1C[C@]2(CCN(CC2)C(=O)Nc2c(noc2C)C)c2c(n(c3cc(ccc23)OC)C)[C@@H]1CO | inactive |
| COc1cccc(S(=O)(=O)N[C@H]2CC[C@@H](CC(=O)NC3CCC3)O[C@H]2CO)c1 | inactive |
| C[C@@H]1CCCCO[C@H](CN(C)C(=O)Nc2ccc(C(F)(F)F)cc2)[C@@H](C)CN([C@@H](C)CO)C(=O)c2cc(NC(=O)Nc3cccc4ccccc34)ccc2O1 | inactive |
| COc1ccc2c3c([nH]c2c1)[C@H](CO)N(C[C@]13CCN(CC1)C(=O)Nc1ccc(cc1)F)C(=O)c1ccc(cc1)F | inactive |
| CCN(CC)CCOC(=O)C(Cc1cccc2ccccc12)CC1CCCO1.O=C(O)C(=O)O (stereo not given) | active |
| Cc1ccc(S(=O)(=O)Nc2ccc3c(c2)C(=O)N([C@@H](C)CO)C[C@@H](C)[C@H](CN(C)C(=O)Nc2cccc4ccccc24)OCCCC[C@H](C)O3)cc1 | inactive |
| C[C@H]1CCCCO[C@H](CN(C)CC2CCCCC2)[C@@H](C)CN([C@@H](C)CO)C(=O)c2cc(NC(=O)NC3CCCCC3)ccc2O1 | active |
| C[C@@H]1CN([C@@H](C)CO)C(=O)c2cc(NC(=O)Cc3ccccc3)ccc2O[C@@H]1CN(C)S(=O)(=O)c1ccccc1 | inactive |
| C[C@H](CO)N1C[C@H](C)[C@H](CN(C)Cc2ccc(C(F)(F)F)cc2)OCCCC[C@H](C)Oc2ccc(NS(=O)(=O)c3ccccc3)cc2C1=O | active |
| COCCNC(=O)C[C@@H]1CC[C@H]2[C@@H](COC[C@@H](O)CN2S(=O)(=O)c2ccccc2F)O1 | inactive |
| C[C@@H]1CCCCO[C@@H](CN(C)Cc2ccc(C(F)(F)F)cc2)[C@H](C)CN([C@@H](C)CO)C(=O)c2cc(NC(=O)Nc3ccc(C(F)(F)F)cc3)ccc2O1 | inactive |
| COc1ccc2c3c([nH]c2c1)[C@@H](CO)N(C[C@]13CN(CCc2ccccc2)C1)C(=O)CN1CCOCC1 | inactive |
| C[C@@H]1CN([C@@H](C)CO)C(=O)c2cc(NC(=O)Nc3ccc(C(F)(F)F)cc3)ccc2O[C@@H](C)CCCCO[C@@H]1CN(C)S(=O)(=O)c1ccccc1 | inactive |
| C[C@H](CO)N1C[C@H](C)[C@@H](CN(C)C(=O)C2CC2)OCc2cn(nn2)CCCC1=O | inactive |
| C[C@H]1CCCCO[C@@H](CN(C)C(=O)c2ccccc2)[C@@H](C)CN([C@@H](C)CO)C(=O)c2cc(NC(=O)NC3CCCCC3)ccc2O1 | inactive |
| C[C@H]1CN([C@@H](C)CO)C(=O)Cc2cc(NC(=O)Nc3ccc(C(F)(F)F)cc3)ccc2O[C@H]1CN(C)Cc1ccc(C(=O)Nc2ccccc2N)cc1 | active |
| C[C@H](CO)N1C[C@H](C)[C@H](CN(C)C(=O)Nc2ccc(C(F)(F)F)cc2)Oc2ccc(NC(=O)Nc3ccc4c(c3)OCO4)cc2CC1=O | inactive |
| CC(=O)O[C@@H]1[C@@H](O)C[C@@]2(C)[C@@H](CC[C@@H](C)[C@@]23Cc2c(O)cc4c(c2O3)CN([C@@H](CCC(=O)O)C(=O)O)C4=O)C1(C)C | inactive |
| COc1ccc(S(=O)(=O)N(C)C[C@@H]2Oc3ccc(NC(=O)NC(C)C)cc3CC(=O)N([C@H](C)CO)C[C@H]2C)cc1 | inactive |
| C[C@H](CO)N1C[C@H](C)[C@H](CN(C)Cc2ccncc2)Oc2ccc(NS(=O)(=O)c3cccs3)cc2C1=O | inactive |
| C[C@H](CO)N1C[C@H](C)[C@@H](CN(C)C(=O)Nc2ccc3c(c2)OCO3)Oc2ccc(NC(=O)Cn3cnnn3)cc2C1=O | inactive |
| C[C@@H]1CN([C@H](C)CO)C(=O)c2cc(NC(=O)Nc3cccc4ccccc34)ccc2O[C@@H](C)CCCCO[C@H]1CN(C)Cc1ccccc1 | active |

| Structure (SMILES) | cytotoxicity call |
| --- | --- |
| COc1cccc(C#Cc2cnc3c(c2)C(=O)N([C@H](C)CO)C[C@H](C)[C@H](CN(C)C(=O)C2CCOCC2)O3)c1 | inactive |
| C[C@H]1CN([C@@H](C)CO)C(=O)Cc2cc(NS(=O)(=O)c3ccc(F)cc3)ccc2O[C@@H]1CN(C)Cc1ccc(-c2ccccc2)cc1 | inactive |
| COc1ccc(NC(=O)N(C)C[C@@H]2Oc3ccc(NC(=O)CCN4CCOCC4)cc3CC(=O)N([C@H](C)CO)C[C@@H]2C)cc1 | inactive |
| COc1ccc(CNC(=O)c2cc3c(c(-c4cccc(-c5cccc(C#N)c5)c4)n2)[C@@H](CCO)N([S@](=O)C(C)(C)C)C3)cc1 | inactive |
| COC(=O)[C@@H](Cc1ccc(-n2cc(COc3ccccc3/C=C(C)/C=C/C(=O)NO)nn2)cc1)N1CC2=C[C@H](C3CC3)n3c(=O)n(C)c(=O)n3[C@@H]2[C@H]1[C@H](O)Cc1ccccc1 | inactive |
| C[C@@H]1CCCCO[C@@H](CN(C)C(=O)Cc2ccccc2)[C@@H](C)CN([C@@H](C)CO)C(=O)c2cc(NC(=O)Nc3ccc(C(F)(F)F)cc3)ccc2O1 | inactive |
| C[C@@H]1CN([C@@H](C)CO)C(=O)Cc2cc(NS(=O)(=O)c3ccccc3)ccc2O[C@H]1CN(C)Cc1ccc(Cl)c(Cl)c1 | active |
| NCCCC[C@H](NC(=O)[C@@H]1CCCN1C(=O)[C@@H]1CSSC[C@H](N)C(=O)N[C@@H](Cc2ccc(O)cc2)C(=O)N[C@@H](Cc2ccccc2)C(=O)N[C@@H](CCC(N)=O)C(=O)N[C@@H](CC(N)=O)C(=O)N1)C(=O)NCC(N)=O | inactive |
| CN(C)CC(=O)N1CC2(C1)[C@@H](c1ccccc1)[C@@H](CO)N2S(C)(=O)=O | inactive |
| O=C(C[C@@H]1CC[C@@H]2[C@H](COC[C@H](O)CN2S(=O)(=O)c2ccc(Cl)cc2)O1)N1CCc2ccccc2C1 | inactive |
| Cc1noc(C)c1S(=O)(=O)N(C)C[C@H]1OCCCC[C@@H](C)Oc2ccc(NS(C)(=O)=O)cc2C(=O)N([C@H](C)CO)C[C@@H]1C | inactive |
| Cc1ccc(S(=O)(=O)N(C)C[C@@H]2Oc3ccc(NC(=O)Nc4ccc(C(F)(F)F)cc4)cc3C(=O)N([C@H](C)CO)C[C@H]2C)cc1 | inactive |
| C[C@H]1CN([C@@H](C)CO)S(=O)(=O)c2ccc(C3=CCCCC3)cc2O[C@@H]1CN(C)S(=O)(=O)c1cn(C)cn1 | inactive |
| O=C(c1ccccc1)N1Cc2ccccc2[C@H]2OC(c3ccc(OCCCO)cc3)=N[C@@]2(Cc2ccccc2)C1=O | inactive |
| Nc1nnc(SCC(=O)N2CCOCC2)[nH]1 | inactive |
| COc1ccccc1CNC(=O)C[C@H]1C[C@H]2c3cc(NC(=O)Cc4ccncc4)ccc3O[C@H]2[C@H](CO)O1 | inactive |
| CN(C)CCCNC(=O)[C@H]1[C@H](CO)[C@H]2Cn3c(ccc(-c4cccc(C(=O)N(C)C)c4)c3=O)[C@@H]1N2 | inactive |
| COc1c(-c2ccccc2)oc2c(ccc3ccoc32)c1=O | inactive |
| C[C@@H]1CN([C@@H](C)CO)C(=O)Cc2cc(NC(=O)Nc3ccccc3)ccc2O[C@@H]1CN(C)C(=O)Nc1ccc(C(F)(F)F)cc1 | inactive |
| CO[C@H]1CN(C)C(=O)c2cc(NC(=O)C3CC3)ccc2OC[C@@H](C)N(C(=O)C2CCOCC2)C[C@H]1C | inactive |
| COC(=O)C1=C(C)NC(C)=C(C(=O)NCCCN2CCC(c3ccccc3)(c3ccccc3)CC2)[C@@H]1c1ccc([N+](=O)[O-])cc1 | active |
| C[C@H](CO)N1C[C@H](C)[C@H](CN(C)Cc2ccc3c(c2)OCO3)OCCCC[C@H](C)Oc2ccc(NC(=O)Nc3ccc(C(F)(F)F)cc3)cc2C1=O | active |
